# Results filed as inconclusive are left out. Entries that show only a call come without a potency. Some compounds were tested as several samples or in several runs, with calls that do not always agree. Activity calls are given as the source filed them. Calls follow the shape of the full dose curve.
# Columns and labels:
# [1] = biological target: Acetylcholinesterase (Homo sapiens) (UniProt P22303); assay: Acetylcholinesterase (AChE) small molecule antagonists: colormetric cell-based qHTS assay (AID 1347395); also: nearly all actives have a fitted effect of over 30% in size
# In short: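 SH-SY5Y cells, plated overnight at 37 C, were exposed to compounds for 30 min at 37 C and 5% CO2. Acetylthiocholine plus DTNB was then added, and thiocholine from endogenous AChE was quantified colorimetrically after 90 min at 37 C.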
# [2] = biological target: Acetylcholinesterase (Homo sapiens) (UniProt P22303); assay: Acetylcholinesterase (AChE) small molecule antagonists: enzyme-based qHTS assay (AID 1347397); conditions: Potency: AChE enzyme activity inhibition; outcome: AChE enzyme activity inhibition; also: nearly all actives have a fitted effect of over 55% in size
# In short: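 rhAChE 50 mU/mL (dispensed) + cpd or DMSO, 30 min RT; add DTNB/acetylthiocholine cocktail, 10 min RT; colorimetric thiocholine readout. qHTS, 1536-well format.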
# [3] = biological target: Acetylcholinesterase (Homo sapiens) (UniProt P22303); assay: Acetylcholinesterase (AChE) small molecule antagonists: fluorescence cell-based qHTS assay (AID 1347398); conditions: Potency: AChE activity; outcome: AChE activity; also: nearly all actives have a fitted effect of over 50% in size; also: potency is read from the fitted curve at half-maximal effect
# In short: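 Read-out is Thiolite Green fluorescence at Ex/Em = 490/520 nm, formed by reaction with thiocholine released when cellular AChE in SH-SY5Y cells hydrolyzes acetylthiocholine. Compounds were preincubated 30 min at 37 C before substrate.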
# [4] = biological target: Acetylcholinesterase (Homo sapiens) (UniProt P22303); assay: Acetylcholinesterase (AChE) small molecule antagonists: enzyme-based qHTS assay with human liver microsomes (AID 1347399); conditions: Potency: qHTS inhibition; outcome: qHTS inhibition; also: nearly all actives have a fitted effect of over 60% in size
# In short: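 Recombinant human AChE (50 mU/mL in the enzyme mix) and human liver microsomes (0.25 mg/mL final) were preincubated with compound and NADPH (0.25 mg/mL final) for 30 min at 37 C. Acetylthiocholine/DTNB was then added; thiocholine was read colorimetrically after 10 min at room temperature.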
# Chain of Acetylcholinesterase (Homo sapiens) (P22303 whole entry, looked up): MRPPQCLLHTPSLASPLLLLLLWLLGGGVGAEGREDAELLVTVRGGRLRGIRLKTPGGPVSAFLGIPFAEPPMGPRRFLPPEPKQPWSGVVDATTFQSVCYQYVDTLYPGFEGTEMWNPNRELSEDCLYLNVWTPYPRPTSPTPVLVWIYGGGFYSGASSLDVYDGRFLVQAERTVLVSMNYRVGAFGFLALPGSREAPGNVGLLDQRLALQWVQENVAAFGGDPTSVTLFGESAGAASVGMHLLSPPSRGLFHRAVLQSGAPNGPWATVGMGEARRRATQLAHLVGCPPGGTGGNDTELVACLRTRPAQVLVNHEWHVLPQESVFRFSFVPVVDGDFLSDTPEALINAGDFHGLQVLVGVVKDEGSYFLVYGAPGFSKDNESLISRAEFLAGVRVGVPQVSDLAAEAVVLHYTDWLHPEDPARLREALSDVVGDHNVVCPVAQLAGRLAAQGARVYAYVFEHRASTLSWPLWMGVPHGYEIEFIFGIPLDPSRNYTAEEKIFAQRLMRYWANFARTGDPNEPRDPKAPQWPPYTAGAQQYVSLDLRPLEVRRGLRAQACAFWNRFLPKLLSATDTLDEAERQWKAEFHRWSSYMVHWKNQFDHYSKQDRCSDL
Compound,Potency [1],Potency [2],Potency [3],Potency [4],"activity, negative = inhibition [1]","activity change, negative = inhibition [2]","activity change, negative = inhibition [3]","activity change, negative = inhibition [4]"
CCCNC(=O)NS(=O)(=O)c1ccc(Cl)cc1,inactive,inactive,inactive,inactive,–,–,–,–
COc1ccc(C(=O)c2ccccc2)c(O)c1,inactive,inactive,inactive,inactive,–,–,–,–
N[C@@H](Cc1cc(I)c(Oc2ccc(O)c(I)c2)c(I)c1)C(=O)O,inactive,inactive,inactive,inactive,–,–,–,–
NC(=O)c1nc(-c2cccc(-c3cc(F)ccc3OCC(F)(F)C(F)(F)F)c2)n[nH]1,inactive,inactive,inactive,inactive,–,–,–,–
CCCCCOc1ccc(C2SC(=O)NC2=O)cc1OCC (stereo not given),inactive,inactive,inactive,inactive,–,–,–,–
Cc1cccnc1,inactive,inactive,inactive,inactive,–,–,–,–
C=C(C)C(=O)OCCCCCC,inactive,inactive,inactive,inactive,–,–,–,–
CC(c1cc(C(C)(C)C)cc(C(C)(C)C)c1O)c1cc(C(C)(C)C)cc(C(C)(C)C)c1O,inactive,inactive,inactive,inactive,–,–,–,–
O=C(O)C(S)C(S)C(=O)O (stereo not given),inactive,inactive,inactive,inactive,–,–,–,–
CO[Si](OC)(OC)OC,inactive,inactive,inactive,inactive,–,–,–,–
CCO[Si](CCCN)(OCC)OCC,inactive,inactive,inactive,inactive,–,–,–,–
CC(=O)OCC(COC(C)=O)OC(C)=O,inactive,inactive,31.3 µM (active) and inactive,inactive,–,–,–,–
CC1=CC(=O)c2ccccc2C1=O,inactive,inactive,inactive,inactive,–,–,–,–
O=C(O)C(Cc1cc(I)c(O)c(I)c1)c1ccccc1 (stereo not given),inactive,inactive,inactive,inactive,–,–,–,–
Oc1cccc(-c2c3nc(c(-c4cccc(O)c4)c4ccc([nH]4)c(-c4cccc(O)c4)c4nc(c(-c5cccc(O)c5)c5ccc2[nH]5)CC4)C=C3)c1,inactive,inactive,inactive,inactive,–,–,–,–
CC1=CC(=O)/C(=C(/C)O)C(=O)O1,inactive,inactive,inactive,inactive,–,–,–,–
NC(=O)c1ccc([N+](=O)[O-])cc1,inactive,inactive,inactive,inactive,–,–,–,–
CN(C/C=C/C#CC(C)(C)C)Cc1cccc2ccccc12,inactive,inactive,inactive,inactive,–,–,–,–
CN1CCC[C@@H]1c1cccnc1,inactive,inactive,inactive,inactive,–,–,–,–
CC(C)(C)C1CCC(O)CC1 (stereo not given),inactive,inactive,inactive,inactive,–,–,–,–

Compound,Potency [1],Potency [2],Potency [3],Potency [4],"activity, negative = inhibition [1]","activity change, negative = inhibition [2]","activity change, negative = inhibition [3]","activity change, negative = inhibition [4]"
ClC(c1ccccc1)(c1ccccc1)c1ccccc1,inactive,inactive,inactive,inactive,–,–,–,–
CC(O)c1ccccc1 (stereo not given),inactive,inactive,inactive,inactive,–,–,–,–
CN1C(=O)c2ccccc2C1=O,inactive,inactive,inactive,inactive,–,–,–,–
CCCCC(CC)COC(=O)CC(C(=O)OCC(CC)CCCC)S(=O)(=O)O (stereo not given),inactive,inactive,inactive,inactive,–,–,–,–
CCOC(=O)CCC(=O)OCC,inactive,inactive,inactive,inactive,–,–,–,–
C[C@@H]1O[C@@H](O[C@@H]2[C@@H](O)[C@H](OCCc3ccc(O)c(O)c3)O[C@H](CO[C@@H]3O[C@H](CO)[C@@H](O)[C@H](O)[C@H]3O)[C@H]2OC(=O)/C=C/c2ccc(O)c(O)c2)[C@H](O)[C@H](O)[C@H]1O,inactive,inactive,inactive,inactive,–,–,–,–
OC1OC[C@@H](O)[C@H](O)[C@H]1O (stereo not given in full),inactive,inactive,inactive,inactive,–,–,–,–
N[C@@H](COP(=O)(O)O)C(=O)O,–,–,–,–,0.067% [at 23.6 µM] (inactive),1.8% [at 23.6 µM] (inactive),4.21% [at 23.8 µM] (inactive),4.37% [at 23.6 µM] (inactive)
Cc1cc(O)c(C)c(C)c1O,inactive,inactive,inactive,inactive,–,–,–,–
CCCCCCOC(=O)C(C)C,inactive,inactive,inactive,inactive,–,–,–,–
CS(=O)(=O)OCCCCOS(C)(=O)=O,inactive,inactive,inactive,inactive,–,–,–,–
O=C1NC2NC(=O)NC2N1 (stereo not given),inactive,inactive,inactive,inactive,–,–,–,–
OC[C@H]1O[C@@](CO)(O[C@H]2O[C@H](CO)[C@@H](O)[C@H](O)[C@H]2O)[C@@H](O)[C@@H]1O,inactive,inactive,inactive,inactive,–,–,–,–
COCN(COC)c1nc(N(COC)COC)nc(N(COC)COC)n1,inactive,inactive,inactive,inactive,–,–,–,–
CC(C)=CCC/C(C)=C/CC/C(C)=C/C(=O)OCC(=O)[C@@]1(O)CC[C@H]2[C@@H]3CCC4=CC(=O)C=C[C@]4(C)[C@H]3[C@@H](O)C[C@@]21C,inactive,inactive,inactive,inactive,–,–,–,–
NC(=O)c1ncn([C@@H]2O[C@H](CO)[C@@H](O)[C@H]2O)n1,inactive,inactive,inactive,inactive,–,–,–,–
Cc1c[nH]c2ccccc12,inactive,inactive,inactive,inactive,–,–,–,–
C=CC(=O)OCC(O)COc1ccccc1 (stereo not given),inactive,inactive,inactive,inactive,–,–,–,–
CCCCCC/C=C/C(=O)OC,inactive,inactive,inactive,inactive,–,–,–,–
COc1cc(C(=O)OC(COCCC(C)C)CN2CCOCC2)cc(OC)c1OC (stereo not given),inactive,inactive,inactive,inactive,–,–,–,–

Compound,Potency [1],Potency [2],Potency [3],Potency [4],"activity, negative = inhibition [1]","activity change, negative = inhibition [2]","activity change, negative = inhibition [3]","activity change, negative = inhibition [4]"
CCCCC(O)/C=C(C)/C=C/C=C/C(=O)N1CCCC1=O (stereo not given),inactive,inactive,inactive,inactive,–,–,–,–
NS(=O)(=O)c1cc2c(cc1Cl)NCNS2(=O)=O,inactive,inactive,inactive,inactive,–,–,–,–
CC(CC=O)CCCC(C)(C)O (stereo not given),inactive,inactive,inactive,inactive,–,–,–,–
O=C(O)CCc1ccccc1,inactive,inactive,inactive,inactive,–,–,–,–
CC(=O)Nc1ccc(C)cc1,inactive,inactive,inactive,inactive,–,–,–,–
O=C(NC(Cc1cc(=O)[nH]c2ccccc12)C(=O)O)c1ccc(Cl)cc1 (stereo not given),inactive,inactive,inactive,inactive,–,–,–,–
OCCCc1ccccc1,inactive,inactive,inactive,inactive,–,–,–,–
CC(=O)c1ccc(OCC(=O)N2CCCCC2)cc1,inactive,inactive,inactive,inactive,–,–,–,–
CC/C=C(\C(=O)N[C@@H]1C(=O)N2C(C(=O)OCOC(=O)C(C)(C)C)=C(COC(N)=O)CS[C@H]12)c1csc(N)n1,inactive,inactive,inactive,inactive,–,–,–,–
O=c1[nH][nH]c2ccccc12,inactive,inactive,inactive,inactive,–,–,–,–
CSc1ccc(C=O)cc1,inactive,inactive,inactive,inactive,–,–,–,–
CCC(=O)OC(=O)CC,inactive,inactive,inactive,inactive,–,–,–,–
NC[C@H]1O[C@H](O[C@H]2[C@H](O[C@@H]3O[C@H](CO)[C@@H](O)[C@H]3O)C(O)[C@H](N)C[C@@H]2N)[C@H](N)[C@@H](O)[C@@H]1O (stereo not given in full),–,–,–,–,-1.41% [at 10.5 µM] (inactive),0.757% [at 10.5 µM] (inactive),8.04% [at 10.5 µM] (inactive),-2.19% [at 10.5 µM] (inactive)
CCCCCCCCS(=O)(=O)O,inactive,inactive,inactive,inactive,–,–,–,–
CC(C)C(=O)c1ccccc1,inactive,inactive,inactive,inactive,–,–,–,–
NC(=O)C1(N2CCCCC2)CCN(CCCC(=O)c2ccc(F)cc2)CC1,inactive,inactive,inactive,inactive,–,–,–,–
Nc1cccc(O)c1,inactive,inactive,inactive,inactive,–,–,–,–
Cc1cccc(C)c1NC(=O)c1ccc(N)cc1,inactive,inactive,inactive,inactive,–,–,–,–
O=c1cc[nH]c(=O)[nH]1,inactive,inactive,inactive,inactive,–,–,–,–
CN1[C@@H]2CC[C@H]1CC(OC(=O)c1c[nH]c3ccccc13)C2 (stereo not given in full),inactive,inactive,inactive,inactive,–,–,–,–

# From PubChem BioAssay (Tox21)
